# Compounds with a hit are over-represented: about 3.4% of the library has one in this group of screens.
# HttQ103 aggreg: qHTS Multiplex Assay to Identify Dual Action Probes in a Cell Model of Huntington: Aggregate Formation (GFP) | PC12 HttQ103-GFP aggregates, Acumen cytometry, 40 h | Potency, µM (top dose mostly 46.1 µM), without a hit: top-dose activity change, negative = inhibition, most hits filed as inhibitors | 220,000 tested, 1.1% active | AID 1688, 2009; also: potency is read from the fitted curve at half-maximal effect; % is scaled to controls: 0 for no effect and ±100 for the full control effect; nearly all actives have a fitted effect of over 60% in size
#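 Multiplexed with ATP-based cell death, this channel scores GFP aggregates in PC12 cells expressing inducible HTTex1-Q103-GFP. Induction used 100 nM tebufenozide; compounds were tested in concentration series.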
# IMPase cell inh: qHTS Assay for Identifying the Cell-Membrane Permeable IMPase Inhibitors. Inositol monophosphatase 1 (Rattus norvegicus), P97697. CHO-M1 cells, IP1 accumulation, HTRF TR-FRET ratio. inhibition (IP1 accumulation), % at 46.1 µM. 120,000 tested, under 10 active; active = well fitted curve in the direction sought with a large enough effect in the signal ratio, not every such curve was filed as active; inconclusive = small, poorly fitted or top-dose-only effect, or a change in a side signal; inactive = no such curve, though single readings can be large or run the other way; the % refers to the signal ratio;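 also: cells stimulated with carbachol in lithium chloride buffer; plate controls were DMSO basal wells for no effect and reference inhibitor wells for full effect; higher means more IMPase inhibition seen as more IP1 and lower FRET ratio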
# Target sequence (P97697 whole entry, looked up): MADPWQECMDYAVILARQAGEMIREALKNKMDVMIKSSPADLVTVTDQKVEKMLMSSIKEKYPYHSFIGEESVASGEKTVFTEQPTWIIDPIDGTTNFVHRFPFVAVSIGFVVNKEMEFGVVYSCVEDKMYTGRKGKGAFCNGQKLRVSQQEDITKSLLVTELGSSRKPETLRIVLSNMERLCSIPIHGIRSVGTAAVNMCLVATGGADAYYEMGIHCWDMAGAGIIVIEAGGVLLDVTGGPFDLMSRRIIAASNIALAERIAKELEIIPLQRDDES
#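 Cellular IMPase inhibition is scored as a rise in cytosolic IP1, detected by competitive TR-FRET between d2-labelled IP1 and a europium anti-IP1 antibody. M1-expressing CHO cells were stimulated with carbachol for 30 min at 37C, with lithium (50 mM LiCl) present in the buffer.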
# PNC inhibitor: High Content Assay for Compounds that inhibit the Assembly of the Perinucleolar Compartment. 140,000 tested, 3.1% active. AID 2417, 2010. activity change (PNC), negative = inhibition, % at 10 µM. PC3M PTB-GFP, PNC prevalence imaging, 16 h; stronger effect = lower value;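 active = readout at or below -70, meaning at least 70% loss of cells showing the perinucleolar compartment, a nuclear body marking cancer cells; inconclusive = readout between -30 and a set limit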;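 also: plate controls were DMSO wells for no effect and camptothecin positive control wells for full effect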
#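 Read-out is percentage of cells bearing a perinucleolar compartment, from automated 20x imaging of fixed, Hoechst-stained PC3M PTB-GFP cells. Cells were seeded 4 h, then exposed 16 h to compound (23 nl of library stock) in duplicate plates.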
# IMPase Li inh: qHTS Assay for Identifying the Cell-Membrane Permeable IMPase Inhibitors: Potentiation with Lithium | Potency, µM (doses to about 59.4 µM), for inactives: at the highest dose activity, negative = IMPase inhibition, hits mostly inhibitors | CHO-M1 cells, IP1 TR-FRET (IP-One), carbachol + lithium | 210,000 tested, 0.35% active;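 also: IP1 builds up when IMPase is blocked and the TR-FRET signal falls; potency is read from the fitted curve at half-maximal effect; plate controls were basal vehicle for no effect and high inhibitor control for full effect; nearly all actives have a fitted effect of over 50% in size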
#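 Readout is a homogeneous TR-FRET IP1 immunoassay (Ex 320, Em 665 and 620), where raised cytosolic IP1 lowers signal. Cells were CHO-M1 treated 30 min at 37C with test compounds plus a little lithium; AC50 values came from Hill-equation fitting.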
# HTT cytoprotect: qHTS Multiplex Assay to Identify Dual Action Probes in a Cell Model of Huntington: Cytoprotection (ATP); Potency, µM (highest dose often 56.4 µM), for inactives: cytoprotection (ATP increase), most hits filed as activators; PC12 HTT-Q103 induced, cytoprotection, ATP luminescence, 40 h; 230,000 tested, 0.14% active; also: potency is read from the fitted curve at half-maximal effect; % of control where 0% means no effect; nearly all actives have a fitted effect of over 45% in size
#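 Rat PC12, Q103 Htt exon1-GFP fusion, ecdysone promoter; tebufenozide inducer 100 nM final; compound titration; qHTS, 1500 cells/well; ATPlite luminescent read.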
# NPSR antag: qHTS Assay for Antagonists of the Neuropeptide S Receptor: cAMP Signal Transduction | Q6W5P4 | CHO-NPSR cells, cAMP TR-FRET, antagonist mode | Potency, µM (highest dose often 38.3 µM), for the others: at the top dose activity change, negative = inhibition, most hits filed as inhibitors | 220,000 tested, 1% active | AID 1461, 2008; also: potency is read from the fitted curve at half-maximal effect; % is scaled to controls: 0 for no effect and ±100 for the full control effect; nearly all actives have a fitted effect of over 50% in size
# * marks the source's active call; other numbers are inactive results; ? = inconclusive; / = not tested or not shown; [ ] = remark or other dose. Unless noted, calls follow the shape of the dose curve; as a rule, active = well fitted curve in the direction sought with a large enough effect; inconclusive = small, poorly fitted or top-dose-only effect, or another doubt; inactive = no such curve, though single readings can be large; an effect the other way counts as inactive or inconclusive.
SMILES,HttQ103 aggreg,IMPase cell inh,PNC inhibitor,IMPase Li inh,HTT cytoprotect,NPSR antag
O=C(NCC1CCCO1)Nc1ccc2c(c1)OCO2 (stereo not drawn),0.3%[9.22 µM],/,/,0.8%,2.4%[10 µM],-9.6%
Cc1ccc([N+](=O)[O-])cc1N=Nc1c(-c2ccc([N+](=O)[O-])cc2)[nH]n(C(N)=S)c1=O,22.6%,/,/,12.2%,/,10µM*
S=C1N(c2ccccc2)C(c2ccc(Br)cc2)N2CCCN12 (stereo not drawn),-2.7%[9.22 µM],/,/,/,-6.1%[10 µM],?
NC(=S)n1[nH]c(-c2ccc([N+](=O)[O-])cc2)c(N=Nc2ccc(Cl)cc2)c1=O,7.94µM*,/,/,23.0%,-84.6%,-22.3%
COc1ccc(-c2cn3c(C)c(C(=O)Nc4ccncc4)sc3n2)cc1,?,?,?,5.62µM*,-29.4%,?
CCC(C)NC(=O)[C@H](CSCc1ccccc1)N1Cc2ccccc2C1=O (stereo partly drawn),3.0%,/,-82.3*,8.3%,/,-8.0%
CCN(CC)C(=S)S,?,/,/,/,-80.7%,/
CC(NC(=O)C1CCCN(S(=O)(=O)c2cnc[nH]2)C1)c1ccccc1 (stereo not drawn),10.4%,8.3,-81.3*,-5.2%[38.3 µM],-1.3%,1.0%[46.1 µM]
Cc1cc2c(=O)n(CC(=O)N3CCN(c4ccccc4)CC3)cnc2s1,-6.6%,0.3,-122.4*,8.1%[38.3 µM],4.0%[10 µM],11.8%[46.1 µM]
CC(C)(C)c1onc(OCP(=O)(O)O)c1CC(N)C(=O)O (stereo not drawn),/,/,/,-5.9%,/,6.2%[46.1 µM]
Cc1cc(C)cc(NC(=O)COC(=O)CN=C2NS(=O)(=O)c3ccccc32)c1,26.7%,/,/,3.0%,4.1%,9.6%
CCN(CC)c1nc(-c2ccccn2)nc(-c2ccccc2)c1C#N,5.01µM*,/,/,4.1%,-124.2%,-52.9%
CCC/C=C(\CCC)C(NC(=O)c1ccco1)c1ccc(C(=O)OC)cc1 (stereo not drawn),/,/,/,10.2%,-7.2%,/
COC(=O)[C@@]1(Cc2ccccc2)[C@H]2c3cc(C(=O)N4CCCC4)n(C)c3C[C@H]2CN1C(=O)c1ccccc1,/,/,/,0.7%,-4.8%,/
Nc1ccc2c(c1)OC1(CCCC1)O2,-4.7%[9.22 µM],/,/,11.2%,-82.8%,11.3%
CCCCC(CC)COC(=O)c1ccccc1O (stereo not drawn),0.0%,/,/,3.5%,28.6%,/
CN1CCN(c2ccccc2NC(=O)c2ccc(-c3ccc(Cl)cc3Cl)o2)CC1,?,1.2,?,11.5%[38.3 µM],-85.6%,?
COC(=O)c1ccc(C(NC(=O)OCc2ccccc2)/C(F)=C/[C@@H](C)C(=O)NCc2cc(C)on2)cc1 (stereo partly drawn),/,/,/,-2.1%,-46.1%,/
CN(CCNC(=O)CCNC(=O)Cn1ccc2ccccc2c1=O)Cc1ccccc1,8.8%,-5.8,-27.0,/,2.3%,-1.7%[46.1 µM]
CC(C)(C)c1ccc(C(=O)N/N=C/c2ccc(OCCCF)cc2)cc1,7.7%,/,/,-2.2%,-31.1%,-7.0%
O=[N+]([O-])c1ccc(C[n+]2cccc3ccccc32)cc1,-0.5%,/,/,1.0%,7.8%[10 µM],6.0%
CCCCCCCCCCCCC/C=C\[C@H](O)[C@H](N)CO,/,/,/,/,-16.4%[1.9 µM],/
COc1ccc(-n2c(C)nc3c(cnn3-c3ccc(Cl)cc3)c2=O)cc1,12.6µM*,9.4,4.0,18.1%[38.3 µM],-64.4%,-29.5%[46.1 µM]
CCC(Oc1ccccc1)C(=O)Nc1nnc(C(F)(F)F)s1 (stereo not drawn),25.1µM*,-9.6,?,-3.3%,-0.3%[10 µM],3.9%[46.1 µM]
O=C(CCN1C(=O)c2ccccc2C1=O)Nc1ccccn1,9.2%,12.0,-87.5*,13.9%[38.3 µM],-3.4%[10 µM],-1.8%[46.1 µM]

# High-throughput results as filed in PubChem BioAssay.
